# Compound activity (PubChem)
# Pf growth 48h: inhibits P. falciparum growth in the first generation, 48 h | P. falciparum luciferase growth in erythrocytes, 48 h | Potency, µM (highest dose often 28.7 µM), most hits filed as inhibitors | actives 5.9% (n = 310,000)
#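 Erythrocytes infected with P. falciparum carrying an integrated firefly luciferase reporter (2% hematocrit, 0.1% parasitemia final) were exposed to compounds in RPMI 1640 with 0.5% Albumax at 37 C, 5% CO2. Growth inhibition was scored as reduced luminescence.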
# HCMV antiviral: human cytomegalovirus inhibition; HFF cells, HCMV-luciferase reporter, 72 h; stronger effect = lower value; activity change, negative = inhibition, % at 57.5 µM; actives 4.5% (n = 410,000); AID 1259415; in the data active = activity change below about -60%; inconclusive = no clear call, values can overlap the other calls; inactive = above about -39%
#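 HFF cells seeded 16 h at 37C, treated with compounds, infected with luciferase-reporter HCMV at MOI 1 PFU/cell; luciferase read at 72 h post infection, normalized to buffer-only and Salinomycin controls.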
# HCV inh: inhibitors of hepatitis C virus infection; Potency, µM (doses to about 41.8 µM), usual class: inhibitors; AID 651820; actives 3.4% (n = 340,000); Huh7.5.1 HCVcc-Cre infection, luciferase reporter, 44 h
#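 1,000 cells/well; 4 h culture; + compound; + HCVcc-Cre (~0.5 moi); 44 h; luciferase substrate, RT 15 min; read 15 sec.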
# Marburg entry inh: Marburg virus entry inhibition | AID 540276 | Marburg virus pseudotyped entry inhibition, cell reporter | actives 1.8% (n = 300,000) | Potency, µM (series often up to 37.8 µM), hits mostly inhibitors; calls by dose curve; tested in HEK293 cells
# LASV entry inh: blocks Lassa virus binding to or entry into cells | Lassa virus pseudotype entry inhibition, cell reporter | Potency, µM (doses to about 37.9 µM), actives largely listed as inhibitors | actives 1.2% (n = 300,000) | AID 540256; calls by dose curve; tested in HEK293 cells; note: nearly all actives have a fitted effect of over 50% in size
# Pf growth 96h: inhibits malaria parasite growth, 96 h | actives 6.9% (n = 320,000) | AID 504834 | Potency, µM (titrated, usually from 28.7 µM), actives largely listed as inhibitors | P. falciparum luciferase reporter growth, 96 h
#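 Luminescence readout: decreased luciferase signal marks inhibited growth of reporter-expressing P. falciparum in infected red cells (2% hematocrit, 0.05% parasitemia final), exposed to compound two generations (96 h, 37 C, 5% CO2).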
# A number is an active result; - = inactive; ? = inconclusive; . = no result given; [ ] = remark or other dose. Rows were chosen to be rich in hits. Some 14% of all compounds tested hit in one or more screens of this group. Unless noted, calls come from the whole dose curve; as a rule, active = well fitted inhibition curve with a large enough effect; inconclusive = small, poorly fitted or top-dose-only effect, or another doubt; inactive = no such curve, though single readings can be large or run the other way.
SMILES,Pf growth 48h,HCMV antiviral,HCV inh,Marburg entry inh,LASV entry inh,Pf growth 96h
O=C1Nc2ccccc2C1(O)Cc1ccncc1 (stereo not drawn),-,-,-,?,-,9.3µM
CN(N=Nc1cccc([N+](=O)[O-])c1)c1cccc([N+](=O)[O-])c1,-,-,?,-,-,-
CCn1cc(C(=O)N(C)Cc2ccccc2)c(=O)c2cc(S(=O)(=O)N3CCCCC3)ccc21,.,-,.,-,-,.
Cc1nnc(SCc2ccc(F)cc2)n1NC/C=C/c1ccccc1,-,-,?,-,-,5.9µM
CCn1ccnc1CNC(=O)c1ccc(OC2CCN(C(=O)COC)CC2)cc1,-,-,-,.,.,5.22µM
S=C(NCc1ccc(Cl)cc1)NC1CCN(Cc2ccccc2)CC1,-,-89,4µM,6.3µM,?,-
CCCCN=C(Nc1ccc(Cl)cc1)c1cccnc1,?,-,-,-,-,-
C/C=C(/C)C(=O)O[C@@H]1c2c(ccc3ccc(=O)oc23)O[C@@H]1C(C)(C)OC(C)=O,-,-,-[8.37 µM],-,-,5.9µM
CC(C)Oc1cccc(NC(=O)C2(C)CCN2C(=O)C(C)C)c1 (stereo not drawn),.,-,.,.,.,.
CCOc1ccccc1NC(=O)NCc1ccc2c(c1)CCN2C(=O)c1ccccc1,.,-82.0,.,.,?,.
CCOc1ccc(NC(=O)c2ccc3c(=O)n(-c4ccc(OC)cc4OC)c(=S)[nH]c3c2)cc1,?,-82,.,.,.,-
Clc1ccc(CN2C3=NCCCN3c3ccccc32)cc1,?,-,?,?,-,?
O=C(NCc1ccccn1)c1ccccc1OCc1ccc(F)cc1,?,-,-,-,-,-
CCOC(=O)c1sc(NC(=O)CSc2ncccn2)nc1C,-,-,16µM,?,?,13µM
CCOC(=O)NC(Nc1sc2c(c1C(=O)OC)CCN(C)C2)(C(F)(F)F)C(F)(F)F,?,-,-,-,-,6.6µM
Cc1nc2sccn2c(=O)c1S(=O)(=O)Nc1ccc(N2CCOCC2)c(Cl)c1,-,-,-,-,-,?
COc1ccccc1N(C(=O)CNS(=O)(=O)c1ccccc1)C(C(=O)NCc1ccco1)C(C)C (stereo not drawn),?,-,-,?,-,5.2µM
Cc1ccc(NS(=O)(=O)c2ccc3c(c2)NC(=O)CCS3)cc1C,13µM,?,-,.,-,?
CCC(=O)Nc1ccc(OCc2nnc3c4ccccc4c(C)nn23)cc1,?,-,-,-,.,-
Oc1ccc(Cl)cc1CN1CCN(Cc2ccccc2)CC1,1.47µM,-,-,-,-,.
CC(C)CN(CC(C)C)CC(O)Cn1cc(/C=C/C(=O)c2ccccc2)c2ccccc21 (stereo not drawn),.,-,.,-,?,.
O=C(Nc1nc2n(n1)C(c1ccc(Cl)cc1)C=C(c1ccccc1)N2)c1ccco1 (stereo not drawn),.,?,.,-,-,.
CCc1noc(C)c1C(=O)NNC(=O)c1cc(OC)cc(OC)c1,-,-,-,.,.,-
COc1ccc(NC(=O)C2CCCN(S(=O)(=O)c3ccc4c(c3)CC(C)N4C(C)=O)C2)cc1 (stereo not drawn),13.1µM,?,?,-,-,-
OCc1nc2ccccc2n1CC(O)Cn1ccc2ccccc21 (stereo not drawn),-,?,-,-,-,?
SMILES,Pf growth 48h,HCMV antiviral,HCV inh,Marburg entry inh,LASV entry inh,Pf growth 96h
Cc1ccccc1-n1c(SCC(=O)O)nc2sc3c(c2c1=O)CCCC3,-,-,?,-,-,?
COc1ccc(F)cc1-c1cc(NC=O)c2ncc(-c3cccc(C(=O)N(C)C)c3)n2c1,.,-,.,.,.,.
COc1ccc(-c2nc3ccccc3o2)cc1NC(=O)c1cccc2c(Cl)cccc12,.,-,.,-,-,.
COc1ccc(N2CCN(C(=O)CCc3c(C)nn(-c4ccc(N5CCCC5)nn4)c3C)CC2)cc1,.,-,.,.,-,.
CC1(C)CC(O)C(C)(C)N1O (stereo not drawn),-,-,-,-,-,13µM
O[C@H]1CN(CC2CCCCC2)[C@@H](c2ccc(Cl)cc2)C[C@H]1n1cc(C2CC2)nn1,.,.,.,.,10µM,.
CSc1nnc2c(n1)C[C@H](c1ccccc1)[C@@H](C)[C@@H](C(=O)N1CCCC1)C2,.,.,.,-,.,.
COc1ccc(C(CNC(=O)c2cc3ccccc3o2)N2CCCCC2)cc1 (stereo not drawn),-,-,15.8µM,-,?,-
O=C(CCn1ccc2cc(S(=O)(=O)N3CCCC3)ccc21)NCc1cccc(Br)c1,.,-,.,.,?,.
CC1=C(C)CS(=O)N(S(=O)(=O)c2ccccc2)C1 (stereo not drawn),-,-,-,13µM,-,?
CN(C)c1ccc(/C=C(\C#N)c2ccccn2)cc1,-,-83.8,?,1.16µM,1.41µM,-
COc1ccccc1[C@H]1/C(=C(\O)c2ccc(C)cc2)C(=O)C(=O)N1CCN1CCOCC1,.,.,.,-,.,.
Cc1ccnc(NC(=O)Cc2ccc(-c3ccccc3)cc2)c1,-,-90.4,3.98µM,.,.,-
